Test results published in PubChem BioAssay (EPA / NIEHS).
Where “and” joins values, the source holds several entries; their conditions need not be identical. Equal values may be shown once. Where a structure was tested more than once in an assay, its records may differ in their call. Calls of active or inactive are those of the source. Rule for the calls: active = hit-call score of the fitted dose curve at least 0.9, where 1 is the maximum; inactive = score below 0.9.

Molecular target: Nuclear respiratory factor 1 (Homo sapiens) (UniProt Q16656)
Experiment: ATG_NRF1_CIS: Attagene CIS-FACTORIAL HepG2 Assay for human Nuclear Respiratory Factor 1 (NRF1) Orphan Gene (AID 2282987)
Conditions: HepG2 NRF1 cis-element reporter, Attagene multiplex; actives raise or lower the signal
Procedure: ATG_CIS is a cell-based, multiplexed-readout assay that uses HepG2, a human liver cell line, with measurements taken at 24 hours after chemical dosing in a 24-well plate.ATG_NRF1_CIS is one of 52 assay component(s) measured or calculated from the ATG_CIS assay. It is designed to make measurements of mRNA induction, a form of inducible reporter, as detected with fluorescence intensity signals by Reverse transcription polymerase chain reaction (RT-PCR) and Capillary electrophoresis technology.Data from the assay component ATG_NRF1_CIS was analyzed into 1 assay endpoint. This assay endpoint, ATG_NRF1_CIS, was analyzed with bidirectional fitting relative to DMSO as the negative control and baseline of activity. Using a type of inducible reporter, measures of mRNA for gain or loss-of-signal activity can be used to understand the reporter gene at the transcription factor-level as they relate to the gene NRF1. Furthermore, this assay endpoint can be referred to as a primary readout, because this assay has produced multiple assay endpoints where this one serves a reporter gene function. To generalize the intended target to other relatable targets, this assay endpoint is annotated to the dna binding intended target family, where the subfamily is nuclear respiratory factors.
Human liver HepG2 cells are transiently transfected with multiple reporter transcription units (MRTUs) in 6-well plates using FuGene 6 reagent (Roche; 3 ml FuGene/1 mg DNA). The MRTU constructs are regulated by a cis-regulating element (promoter). […] A major difference between the CIS and TRANS system is that in CIS activities of endogenous TFs are measured, whereas the TRANS assay evaluates changes in activities of exogenous, chimeric NR-Gal4 proteins. […] At the end of 24 hour incubation, total RNA was isolated using TriZol reagent (Invitrogen). The isolated RNA is then reverse-transcribed using oligo(dT) primer and Mo-MLV reverse transcriptase (Invitrogen) with DNAse I (Ambion) treatment for 30 min. The one-tenth of the produced cDNA was amplified by PCR using Taq DNA polymerase (Invitrogen) and two reporter sequence-specific primers. The PCR products were fluorescently labeled by primer extension with 6-arboxyfluorescein (6-FAM) 5'-labeled reporter sequence-specific primer (2 min at 95 C, 20 s at 68 C and 10 min at 72 C) and these products were digested with 5U of HpaI (New England Biolabs) for 2h at 37 C. The fragments were purified using Qiaquick PCR columns (Qiagen), analyzed on an ABI 3130xL genetic analyzer (Applied Biosystems) with peak positions identified by using a set of X-rhodamine (ROX)-labeled MapMarker1000 molecular weight standards (BioVentures). The raw capillary electrophoresis data was processed using Attagraph software (Attagene).

Chain of Nuclear respiratory factor 1 (Homo sapiens) (Q16656 whole entry, looked up): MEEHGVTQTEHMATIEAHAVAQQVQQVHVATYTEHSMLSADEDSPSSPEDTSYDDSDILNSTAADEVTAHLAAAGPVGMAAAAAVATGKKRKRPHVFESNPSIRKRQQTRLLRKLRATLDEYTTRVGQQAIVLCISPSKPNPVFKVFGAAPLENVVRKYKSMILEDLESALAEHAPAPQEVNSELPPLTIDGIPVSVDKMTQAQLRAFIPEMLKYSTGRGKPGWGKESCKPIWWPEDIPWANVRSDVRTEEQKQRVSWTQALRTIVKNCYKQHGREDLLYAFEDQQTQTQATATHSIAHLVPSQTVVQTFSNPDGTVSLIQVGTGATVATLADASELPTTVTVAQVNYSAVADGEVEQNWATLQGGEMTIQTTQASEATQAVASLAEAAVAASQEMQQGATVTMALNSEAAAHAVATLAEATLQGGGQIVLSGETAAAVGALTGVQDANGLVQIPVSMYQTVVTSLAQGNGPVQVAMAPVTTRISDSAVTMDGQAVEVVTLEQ

Row | Structure (SMILES) | outcome | AC50
1 | O=C(O)c1ccco1 | inactive | 
2 | CCCCOCCOCCOCCO | inactive | 
3 | C=C1CC/C=C(\C)CC[C@@H]2[C@@H]1CC2(C)C | inactive | 
4 | CC(C)=CC(=O)O | inactive | 
5 | CCOC(=O)CCCCCCCCC(=O)OCC | inactive | 
6 | C#C[C@]1(O)CC[C@H]2[C@@H]3CCc4cc(O)ccc4[C@H]3CC[C@@]21C | inactive | 152 µM (active) and 138 µM (active)
7 | CC/C=C\C#N | inactive | 
8 | O=C(C=Cc1ccccc1)OCCCc1ccccc1 | inactive | 
9 | C1COCO1 | inactive | 
10 | CC12CCC(C1)C(C)(C)C2O (stereo not given) | inactive | 
11 | O=C(O)c1cc2ccccc2cc1O | inactive | 
12 | CCCCCCCCCCCCCCCCCC(=O)OCCCCCCCCCCCCCC(C)C | inactive | 
13 | CC(O)CN (stereo not given) | inactive | 
14 | CCNC(=S)NCC | inactive | 
15 | CC(=O)Oc1c(C)c(C)c2c(c1C)CC[C@@](C)(CCC[C@H](C)CCC[C@H](C)CCCC(C)C)O2 | inactive | 
16 | CC(C)C(=O)OCC=Cc1ccccc1 | inactive | 
17 | C=CCOC(=O)/C=C\C(=O)OCC=C | inactive | 
18 | CCO[Si](CCC#N)(OCC)OCC | inactive | 
19 | CCCCCC1CCC(=O)O1 (stereo not given) | inactive | 
20 | CCOc1ccc(NC(C)=O)cc1 | inactive | 

Row | Structure (SMILES) | outcome | AC50
21 | C=C(C)C(=O)OCCC(C)OC(=O)C(=C)C (stereo not given) | inactive | 
22 | C=CC(C)(CCC=C(C)C)OC(=O)CC (stereo not given) | inactive | 
23 | NC(=O)c1cccnc1 | inactive | 
24 | CC1(C)CC(=O)CC(C)(C)N1 | inactive | 
25 | CCCCCCCCSCc1cc(C)c(O)c(CSCCCCCCCC)c1 | inactive | 
26 | CC1COC(=O)O1 (stereo not given) | inactive | 
27 | CC/C=C\CCOC(=O)C(C)C | inactive | 
28 | O=S1(=O)CC=CC1 | inactive | 
29 | CCOCC(C)O (stereo not given) | inactive | 
30 | c1ccc(Cc2ccccc2)cc1 | inactive | 
31 | COC(=O)c1ccc(C(=O)OC)cc1 | inactive | 
32 | CCc1cccc(O)c1 | inactive | 
33 | CCCCCCCCCCCCN1CCOCC1 |  | 59.8 µM (active)
34 | CCCCCCC(O)CCOC(C)=O (stereo not given) | inactive | 
35 | CC1(C)[C@H](C=C(Cl)Cl)[C@H]1C(=O)OCc1cccc(Oc2ccccc2)c1 | inactive | 
36 | C=C/C(C)=C/C/C=C(\C)CCC=C(C)C | inactive | 
37 | C=C(C)CCCC(C)CCO (stereo not given) | inactive | 
38 | S=c1[nH][nH]c(=S)s1 | inactive | 
39 | CCCCCc1cccc(=O)o1 | inactive | 
